About 83,000 compounds went through this panel and 20% of them were active in at least one assay; those are over-represented in the sample as a whole.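 A percent growth of 40 corresponds to 60% growth inhibition; 0 means no net growth; -100 means all cells died. Active threshold: below 10.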 Activity calls are given as the source filed them.
What was measured:
Assay in all cases: NCI-60 one-dose screen, 48 h (100 = growth as untreated, 0 = no growth, -100 = all killed)
Details in all cases: 10 µM unless noted
[1] = tested on: NCI-H23 lung
[2] = tested on: NCI-H226 lung
[3] = tested on: NCI-H322M lung
[4] = tested on: HOP-62 NSCLC
[5] = tested on: NCI-H460 lung
[6] = tested on: HOP-92 NSCLC
[7] = tested on: NCI-H522 lung
[8] = tested on: A549/ATCC NSCLC
[9] = tested on: 786-0 renal
[10] = tested on: COLO 205 colon
[11] = tested on: DU-145 prostate
[12] = tested on: K-562 leukemia
[13] = tested on: MALME-3M melanoma
[14] = tested on: MDA-MB-231 breast
[15] = tested on: RXF 393 renal
[16] = tested on: SF-268 CNS
[17] = tested on: SF-295 CNS
[18] = tested on: UACC-257 melanoma
[19] = tested on: M14 melanoma
[20] = tested on: SF-539 CNS

Measured: growth

Cc1oc2c(C)c3oc(=O)cc(C)c3cc2c1CCl
inactive: [1] 84.9% | [2] 75.5% | [3] 75.9% | [4] 92.3% | [5] 91.8% | [6] 58.5% | [7] 54.7% | [8] 88.5% | [9] 84.2% | [10] 83.8% | [11] 72.8% | [12] 59% | [13] 95.8% | [14] 81.7% | [15] 83.6% | [16] 75.9% | [17] 87% | [18] 88.9% | [19] 93.2%

OC(c1cc(C23CC4CC(CC(C4)C2)C3)nc2c(Cl)cc(Cl)cc12)C1CCCCN1 (centres undefined)
active: [1] -53.9% | [2] -69.4% | [3] -19.3% | [4] -88.6% | [5] -71.4% | [6] -80.7% | [7] -81% | [8] -74.6% | [9] -55% | [10] -87.2% | [11] -93.6% | [12] -67% | [13] -16.3% | [14] -62.2% | [15] -91.4% | [16] -86.9% | [20] -76.9% | [18] -69.1% | [19] -85.6%

O=C1C(=O)c2cccnc2-c2ncccc21
active: [1] -68.3% | [2] -28.7% | [4] -44.7% | [5] -57.3% | [6] -36.9% | [7] 5.23% | [8] 6.49% | [9] -94.1% | [10] -88.5% | [11] -74% | [12] -23.4% | [13] -12.6% | [14] -39.3% | [16] -94.5% | [17] 2.62% | [20] -97% | [18] 0.671% | [19] -92.6%
inactive: [3] 20.5%

COc1cc(NC(=O)C2=C(C)NC(C)=C(C(=O)Nc3cc(OC)c(Cl)cc3OC)C2c2cccc([N+](=O)[O-])c2)c(OC)cc1Cl
inactive: [1] 34.6% | [2] 45.7% | [3] 46.3% | [4] 43.2% | [5] 36.8% | [6] 13.2% | [7] 46.8% | [8] 35.7% | [9] 39% | [10] 50.5% | [11] 58.4% | [12] 33.4% | [13] 37.5% | [15] 36.7% | [16] 39.3% | [17] 26.3% | [20] 31.8% | [18] 46.9% | [19] 20.1%

Nc1nc(N)c2cc(Sc3cccc(C(F)(F)F)c3)ccc2n1
inactive: [1] 40.3% | [2] 57.6% | [3] 37.1% | [4] 61.3% | [5] 14.9% | [6] 28.5% | [7] 35.4% | [8] 12.7% | [9] 19.2% | [11] 28.6% | [13] 31.5% | [14] 45.3% | [15] 42.8% | [16] 29.5% | [20] 28.6% | [18] 27.4% | [19] 13.6%
active: [10] -75.9% | [12] 8.39%

Cc1nc([N+](=O)[O-])c(Sc2nncc(-c3ccccc3)n2)n1C
inactive: [1] 82.1% | [2] 80.1% | [3] 92.1% | [4] 95.4% | [5] 110% | [6] 93.1% | [7] 95.2% | [8] 95.9% | [9] 94% | [10] 74.5% | [11] 67.3% | [12] 89.7% | [14] 92.6% | [16] 93.5% | [17] 144% | [20] 106% | [18] 29.8% | [19] 88.2%
active: [13] -7.36%

CC1=CC(=O)C=CC1(C)C(Cl)(Cl)Cl (centres undefined)
inactive: [1] 100% | [2] 95.2% | [3] 102% | [4] 84.7% | [5] 104% | [6] 106% | [7] 82.2% | [8] 68.4% | [9] 101% | [10] 89.7% | [11] 124% | [12] 107% | [13] 91.2% | [14] 92.2% | [15] 115% | [16] 107% | [17] 102% | [18] 69.8% | [19] 97.8%

CN(C)c1ccc(/C=C/c2ccnc3ccccc23)cc1
inactive: [1] 58.6% | [2] 23.5% | [3] 97.3% | [4] 61.8% | [5] 21.7% | [6] 27.2% | [8] 24.7% | [9] 54.7% | [10] 40.6% | [11] 78.1% | [12] 25.1% | [13] 60.2% | [14] 57.4% | [16] 70% | [17] 31.7% | [20] 47.2% | [18] 41.9% | [19] 44.3%
active: [7] -24%

Cc1cc2nc(CC(=O)c3ccncc3)c(=O)[nH]c2cc1C
inactive: [1] 94.2% | [2] 87.4% | [3] 95.9% | [4] 95% | [5] 95.2% | [6] 92.8% | [7] 87.6% | [8] 98.5% | [9] 87.7% | [10] 130% | [11] 100% | [12] 91.1% | [13] 109% | [15] 96.4% | [16] 94.2% | [17] 92% | [20] 60.8% | [18] 107% | [19] 106%

NC(=S)N/N=C\c1nccc2c(N)cccc12
inactive: [1] 15.6% | [6] 19.8% | [8] 12.4% | [9] 14.2% | [10] 16.2% | [11] 11% | [12] 14.2% | [14] 49% | [15] 35.8%
active: [2] -5.48% | [3] 4.54% | [4] -7.04% | [5] 3.27% | [7] 6.31% | [13] 3.21% | [16] 8.21% | [17] -15.5% | [18] 7.45% | [19] -34.8%

NC(=S)Nc1ccc2c(c1)Cc1ccccc1-2
inactive: [1] 83.1% | [2] 77.8% | [3] 89.2% | [4] 84.2% | [5] 94.8% | [6] 63.9% | [7] 62.9% | [8] 72.5% | [9] 115% | [10] 98.2% | [11] 108% | [12] 82% | [13] 88.4% | [14] 69.5% | [15] 102% | [16] 90.5% | [17] 98.7% | [18] 69.9% | [19] 99.7%
